The record followed here is PubChem BioAssay (NCI).

Some test systems named below: SK-MEL-2 melanoma; EKVX NSCLC; SN12C renal; UO-31 renal; TK-10 renal; ACHN renal; CAKI-1 renal; A498 renal; CCRF-CEM leukemia; MOLT-4 leukemia.
Common to all, as to assay: NCI-60 one-dose screen, 48 h (100 = growth as untreated, 0 = no growth, -100 = all killed)
What all share (conditions): 10 µM unless noted

Molecules are shown by their SMILES. Compounds without any hit were thinned out: in the full panel of roughly 83,000, 20% have a hit.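 Negative percent growth values reflect cell death: -40 means 40% of the cells present at the start died, and -100 means all died.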 A number with no mark means an inactive call. Calls of active or inactive are those of the source. The calls were made as follows: active = growth percent below 10; inactive = the rest.

With `Nc1ncnc2c1N=C(c1ccc3c(c1)OCO3)CC(c1ccc([N+](=O)[O-])cc1)N2` (stereo not given), the growth with SK-MEL-2 melanoma is 60.8%; in the assay with EKVX NSCLC, 87.4%; with SN12C renal, 84%; with UO-31 renal, 64.1%; in the assay with TK-10 renal it was 112%; with ACHN renal, 82.4%. Further, the growth with CAKI-1 renal is 99.2%; with A498 renal, 67.3%; with CCRF-CEM leukemia it was 39.3%; in the assay with MOLT-4 leukemia, 99.3%.
As to `Cc1c(-c2nc3ccc(F)cc3c(=O)[nH]2)c2ccccc2n1C`, the growth in the assay on SK-MEL-2 melanoma was 45.6%; in the assay with EKVX NSCLC it was 57.5%; in the assay on SN12C renal, 38.8%; with UO-31 renal, 53.7%; with TK-10 renal, 83.5%; in the assay on ACHN renal, 36%. The growth with CAKI-1 renal was 40.8%; with A498 renal, -12.8% (active); with CCRF-CEM leukemia, 15.6%; in the assay on MOLT-4 leukemia it was 23%.
`CC(=O)Cc1nsc(NC(=O)c2cc(-c3cc(Cl)cc(Cl)c3)oc2C)n1`: the growth with SK-MEL-2 melanoma was 102%; with EKVX NSCLC it was 97.3%; with SN12C renal it was 98.8%; in the assay on UO-31 renal, 81%; in the assay with TK-10 renal, 130%; in the assay with ACHN renal, 105%. The growth with CAKI-1 renal was 90.8%; in the assay on A498 renal, 103%; in the assay with CCRF-CEM leukemia, 103%; in the assay with MOLT-4 leukemia, 96.7%.
Regarding `O=C(Nc1ccc(-c2nc(N3CCOCC3)c3cccn3n2)cc1)Nc1cccnc1`, the growth is -4.42% (active) in the assay with SK-MEL-2 melanoma; -13.5% (active) in the assay with EKVX NSCLC; 6.41% (active) in the assay on SN12C renal; -9.74% (active) in the assay with UO-31 renal; -17.4% (active) in the assay with TK-10 renal; -5.66% (active) with ACHN renal. Also, the growth was 8.83% (active) in the assay on CAKI-1 renal, -35% (active) with A498 renal, 12.6% in the assay on CCRF-CEM leukemia and 5.84% (active) in the assay with MOLT-4 leukemia.
`CC(=O)n1nc(C(=O)OC(C)C)c2cc(C)c(C)cc21`: the growth in the assay with SK-MEL-2 melanoma is 106%; with EKVX NSCLC it was 99%; in the assay on SN12C renal, 105%; in the assay on UO-31 renal it was 94.4%; in the assay with TK-10 renal it was 98.6%; in the assay with ACHN renal, 101%. Also, the growth in the assay on CAKI-1 renal is 99.3%; with A498 renal, 104%; in the assay with CCRF-CEM leukemia, 84.7%; in the assay with MOLT-4 leukemia, 84.8%.
Regarding `CN(C)C1CCN(Cc2ccc(NC(=O)c3cncc(C#Cc4cnc(N)c5ncccc45)c3)cc2C(F)(F)F)CC1`, the growth is 79.9% in the assay on SK-MEL-2 melanoma; 93.5% in the assay with EKVX NSCLC; 93.1% in the assay with SN12C renal; 89.3% with UO-31 renal; 128% in the assay with TK-10 renal; -90.9% (active) in the assay with ACHN renal. For the same molecule, the growth was 78.4% in the assay on CAKI-1 renal, 85.2% with A498 renal, 4.13% (active) in the assay with CCRF-CEM leukemia and 24.7% in the assay on MOLT-4 leukemia.
Take `COC(C(=O)[C@@H](O)[C@@H](C)O)[C@@H]1Cc2cc3cc(O[C@H]4C[C@@H](O[C@H]5C[C@@H](O)[C@H](O)C(C)O5)[C@H](O)C(C)O4)cc(O)c3c(O)c2C(=O)[C@H]1O[C@H]1C[C@@H](O[C@H]2C[C@@H](O[C@H]3C[C@@H](OC)[C@H](O)C(C)O3)[C@@H](O)C(C)O2)[C@H](O)C(C)O1` (stereo not given in full): the growth with SK-MEL-2 melanoma is 33.2%; with EKVX NSCLC it was 68.4%; in the assay with SN12C renal, 33%; with UO-31 renal, 64.5%; in the assay on TK-10 renal, 59.5%; in the assay with ACHN renal, 53.6%. Moreover, the growth with CAKI-1 renal was 73.5%; in the assay with A498 renal it was -5.04% (active); in the assay on CCRF-CEM leukemia, 68.9%; with MOLT-4 leukemia, 48.2%.
In the case of `COc1cc2c(c(OC)c1OC)CCC(c1cccc(C(=O)Nc3cccc(Br)c3)c1)O2` (stereo not given), the growth in the assay with SK-MEL-2 melanoma was 76.8%; with EKVX NSCLC, 50.4%; in the assay on SN12C renal it was 55.9%; in the assay with UO-31 renal it was 54.7%; with TK-10 renal it was 78.7%; in the assay on ACHN renal, 84.3%. The growth in the assay with CAKI-1 renal is 57.8%; in the assay with A498 renal it was 28.8%; in the assay with CCRF-CEM leukemia, 69%; in the assay with MOLT-4 leukemia, 49.4%.
As to `O=C1c2ccc3c4ccc5c6c(ccc(c7ccc(c2c37)C(=O)N1CCC[P+](c1ccccc1)(c1ccccc1)c1ccccc1)c64)C(=O)N(CCC[P+](c1ccccc1)(c1ccccc1)c1ccccc1)C5=O`, the growth was 98.7% in the assay with SK-MEL-2 melanoma; 45.6% with EKVX NSCLC; 70.5% with SN12C renal; 80.7% in the assay with UO-31 renal; 141% in the assay on TK-10 renal; 104% in the assay on ACHN renal. In addition, the growth in the assay with CAKI-1 renal was 0.659% (active); with A498 renal, 78.1%; in the assay with CCRF-CEM leukemia, 45.9%; with MOLT-4 leukemia, 46.1%.
Turning to `CCOC(=O)CNP(=O)(OC[C@@H](Cc1ccccc1)NC(=O)c1cc2ccccc2s1)Oc1ccccc1` (stereo not given in full), the growth in the assay with SK-MEL-2 melanoma was 75.9%; in the assay with EKVX NSCLC, 80.6%; in the assay with SN12C renal, 84.9%; in the assay on UO-31 renal, 80.7%; in the assay on TK-10 renal it was 109%; in the assay with ACHN renal it was 99.9%. Further, the growth in the assay on CAKI-1 renal is 70.6%; with A498 renal it was 38.5%; in the assay with CCRF-CEM leukemia it was 86.5%; in the assay on MOLT-4 leukemia it was 54.8%.
As to `O=C1c2c(c3c4ccccc4[nH]c3c3ccc4ccccc4c23)C(=O)N1CCN1CCCCC1`, the growth with SK-MEL-2 melanoma is 90.5%; with EKVX NSCLC it was 75.5%; in the assay with SN12C renal, 22.6%; with UO-31 renal, 39.7%; in the assay with TK-10 renal it was 87.4%; with ACHN renal, 12.7%. For the same molecule, the growth with CAKI-1 renal was 24.7%; with A498 renal it was 45.7%; with CCRF-CEM leukemia it was 3.2% (active); in the assay on MOLT-4 leukemia, 7.16% (active).
`C#CCOc1ccc2ncnc(Nc3cccc(NC(=O)C=C)c3)c2c1`: the growth in the assay on SK-MEL-2 melanoma was 70.8%; with EKVX NSCLC, 51.6%; in the assay with SN12C renal, 65.3%; in the assay with UO-31 renal, 41.3%; in the assay on TK-10 renal, 45.2%; with ACHN renal, 45.8%. Besides, the growth with CAKI-1 renal was 45.5%; in the assay with A498 renal, 47.7%; in the assay with CCRF-CEM leukemia, 79.9%; in the assay with MOLT-4 leukemia, 60.6%.
Turning to `CC(C)OC(=O)c1ccc2[nH]c(O)c(C(=Nc3ccc(N(C)C(=O)CN4CCN(C)CC4)cc3)c3ccccc3)c2c1`, the growth with SK-MEL-2 melanoma is -73.6% (active); in the assay on EKVX NSCLC, -3.97% (active); with SN12C renal, 8.95% (active); in the assay on UO-31 renal, -96.3% (active); with TK-10 renal, -90.5% (active); with ACHN renal it was 2.21% (active). Also, the growth in the assay on CAKI-1 renal is -93.4% (active); in the assay with A498 renal it was -48.3% (active); in the assay with CCRF-CEM leukemia it was 6.41% (active); in the assay with MOLT-4 leukemia it was -17.9% (active).
